A selection: hits, their analogues and other compounds. The true share with any hit is near 3.8%.
VDR inh = vitamin D3 receptor (human) inhibition | P11473 | VDR-SRC2-3 peptide fluorescence polarization, 2 h | Potency, µM, usual class: inhibitors | hit rate 0.93% among 400,000 | AID 504847
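Inhibition of the VDR/SRC2-3 peptide interaction is quantified by fluorescence polarization. Compounds (23 nl, pintool) incubate with the reagents for 2 hours at ambient room temperature.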
KCNH2 3.1 block = inhibitors of human KCNH2 3.1 potassium channel isoform. AID 720553. activity change, % (tested at about 1.8 µM). hit rate 0.95% among 340,000. U2OS KCNH2 3.1, thallium flux FluxOr; hits give low values;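 active = maximum activity change below -70%; inconclusive = maximum activity change from -70% to -50%; inactive = maximum activity change above -50%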;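 note: thallium influx rate constant from kinetic fluorescence after stimulation buffer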
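Virally transduced U2OS (3.1 isoform, 4 h infection in dark at RT) → overnight 37 C → FluxOr + Red40 in HBSS/HEPES, 45 min → stimulation buffer, 2 min kinetic read → rate constant vs DMSO controls.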
PLK1 PBD block = inhibitors of human PLK1 polo-box domain binding. AID 720504. hit rate 2.8% among 360,000. Plk1 PBD binding of FITC phosphopeptide, fluorescence polarization. Potency, µM, most hits filed as inhibitors; note: series mostly up to about 57 µM; nearly all actives have a fitted effect of over 65% in size
MBNL1 CUG block = inhibitors of human MBNL1 binding to CUG repeat RNA | Q9NR56 | TR-FRET MBNL1-His/biotin-(CUG)12 binding, 665/545 ratio | Potency, µM (titrated, usually from 57.5 µM), usual class: inhibitors | hit rate 0.036% among 280,000; active = well fitted inhibition curve with a large enough effect in the signal ratio, with a control signal flat, not every such curve was filed as active; inconclusive = small, poorly fitted or top-dose-only effect, or effect the other way, or a change in a side signal; inactive = no such curve, though single readings can be large or run the other way; the % refers to the signal ratio
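Inhibition of protein-RNA binding appears as loss of TR-FRET between terbium anti-His antibody on MBNL1-His and streptavidin-XL665 on biotin-(CUG)12. Activity is normalized to buffer-only and uninhibited-complex controls.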
CBFb-RUNX1 inh = CBF-beta/RUNX1 interaction disruption; 230,000 tested, under 10 active; Q01196+Q13951; Potency, µM (titrated, usually from 59.8 µM), hits mostly inhibitors; AlphaScreen CBFb-His/RUNX1-biotin binding, biochemical
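Interaction loss through any mechanism counts as activity. Pre-formed complex of His-CBF-beta and biotin-RUNX1 (30 nM apiece) is incubated with compound 15 min, then with 50 ng nickel and 50 ng streptavidin beads for 90 min before AlphaScreen detection.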
hERG WT inh = KCNH2 (human, wildtype) channel inhibition; U2OS, BacMam KCNH2, thallium flux FluxOr; hits give low values; Q12809; hit rate 0.37% among 340,000; AID 720551; activity change, % at 1.84 µM;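 active = maximum activity change below -70%; inconclusive = maximum activity change between -70% and -50%; inactive = maximum activity change above -50%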
Target sequence (Q12809 whole entry, looked up): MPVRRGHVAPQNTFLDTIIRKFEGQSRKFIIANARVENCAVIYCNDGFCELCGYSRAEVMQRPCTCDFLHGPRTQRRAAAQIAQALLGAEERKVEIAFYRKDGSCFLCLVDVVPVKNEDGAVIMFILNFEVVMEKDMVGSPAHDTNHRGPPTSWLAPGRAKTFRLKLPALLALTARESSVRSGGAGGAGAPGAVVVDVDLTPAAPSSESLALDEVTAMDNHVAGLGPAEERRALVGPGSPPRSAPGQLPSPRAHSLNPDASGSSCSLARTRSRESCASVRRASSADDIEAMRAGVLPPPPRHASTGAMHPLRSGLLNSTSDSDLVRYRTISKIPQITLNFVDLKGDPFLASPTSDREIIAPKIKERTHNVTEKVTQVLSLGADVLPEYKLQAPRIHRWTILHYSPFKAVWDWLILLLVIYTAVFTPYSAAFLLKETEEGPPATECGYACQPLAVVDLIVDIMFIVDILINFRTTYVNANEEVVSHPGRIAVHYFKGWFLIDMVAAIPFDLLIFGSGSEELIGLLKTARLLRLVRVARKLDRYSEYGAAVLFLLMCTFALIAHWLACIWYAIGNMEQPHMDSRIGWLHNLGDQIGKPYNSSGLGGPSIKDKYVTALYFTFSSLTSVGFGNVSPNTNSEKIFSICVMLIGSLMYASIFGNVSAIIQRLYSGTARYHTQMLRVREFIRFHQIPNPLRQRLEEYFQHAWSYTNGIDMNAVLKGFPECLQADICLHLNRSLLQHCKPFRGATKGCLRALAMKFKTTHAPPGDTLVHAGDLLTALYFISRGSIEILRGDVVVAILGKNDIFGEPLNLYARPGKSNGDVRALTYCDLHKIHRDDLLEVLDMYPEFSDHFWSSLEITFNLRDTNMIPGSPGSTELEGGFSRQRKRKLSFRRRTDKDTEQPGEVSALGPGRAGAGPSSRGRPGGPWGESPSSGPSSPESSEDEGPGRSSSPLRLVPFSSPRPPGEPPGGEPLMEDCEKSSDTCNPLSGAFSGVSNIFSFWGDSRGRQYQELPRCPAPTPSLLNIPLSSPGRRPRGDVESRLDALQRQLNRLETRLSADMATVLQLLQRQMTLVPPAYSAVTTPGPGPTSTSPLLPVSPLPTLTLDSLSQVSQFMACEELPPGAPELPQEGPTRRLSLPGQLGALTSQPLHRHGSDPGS
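U2OS cells transduced with wild-type KCNH2 virus are loaded with FluxOr dye for 45 min, and thallium flux is measured in kinetic reads before and after stimulation buffer. Rate constants are normalized to DMSO controls.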
A number is an active result; n = inactive; u = inconclusive; x = no result shown; ! = not active in a repeat; [ ] = another dose, or the depositor's remark. Unless noted, calls come from the whole dose curve; as a rule, active = well fitted curve in the direction sought with a large enough effect; inconclusive = small, poorly fitted or top-dose-only effect, or another doubt; inactive = no such curve, though single readings can be large; an effect the other way counts as inactive or inconclusive.

SMILES | VDR inh | KCNH2 3.1 block | PLK1 PBD block | MBNL1 CUG block | CBFb-RUNX1 inh | hERG WT inh
CCOC(=O)N1CCN(C(=O)CSc2nnc(-c3cccc(OC)c3)o2)CC1 | u | n | 3.36µM | n | n | n
O=C(CN1CCN(C/C=C/c2ccccc2)CC1)Nc1ccccc1C(=O)NC1CC1 | n | -111.5 | n | n | n | -90.7
O=S(c1ccccc1O)S(=O)c1ccccc1O (stereo unspecified) | 35.5µM | n | 0.597µM | x | x | n
Cc1ccc(Cl)cc1N1CCN(C(=O)c2c(C)oc3ncnc(N4CCCCC4)c23)CC1 | n | x | x | x | x | x
Cc1cc(C)nc(NC(=NCCc2c[nH]c3ccccc23)NC(=O)C(C)(C)C)n1 | n | -88 | n | n | n | n
CCCCC/C=C\C/C=C\C/C=C\C/C=C\CCCCCC(=O)O | n | x | x | x | n | x
CCNC1=C(Cl)C(=O)c2ccccc2C1=O | n | n | n | u | x | n
CC(=O)Nc1cccc(C(=O)N/N=C/c2cccnc2)c1 | n | n | 24µM | n | n | n
O=C(CN(Cc1cccs1)C(=O)c1csnn1)NC1CCCC1 | n | n | 27µM | n | n | n
CCc1ccc(/C=C2\SC(=S)N(CCCC(=O)Nc3ccc(C(=O)O)cc3)C2=O)cc1 | n | n | u | n | x | n
CN1C(=O)c2ccccc2C(C(=O)O)C1c1cccc(F)c1 (stereo unspecified) | n | n | 30µM | n | n | n
COc1ccc(Cl)cc1NC(=O)Cn1nc(Cc2ccncc2)c2ccccc2c1=O | n | x | x | x | x | x
Cc1ccc(CN2CCN(Cc3ccc(-n4cccn4)cc3C)CC2CCO)cc1 (stereo unspecified) | n | -158.3 | n | u | n | -91.1
CC(C)=CCOc1ccc(/C=C/C(=O)c2ccc(OCC=C(C)C)cc2OCC(=O)O)cc1 | 10µM | x | x | x | n | x
CCN(Cc1ccncc1)Cc1c(O)ccc2cc(Br)ccc12 | n | n | 11µM | u | n | n
CC(=O)c1ccc(Nc2c3c(nc4ccccc24)CCCC3)cc1 | n | n | n | u | n | -77
O=C(Nc1cc(C(F)(F)F)ccc1Cl)c1cc(-c2ccc3c(c2)OCCO3)on1 | n | x | x | x | x | x
CC(C)CC1C(=O)N(Cc2cn(CCC3OCCCO3)nn2)CCS(=O)(=O)N1Cc1ccc(-c2ccncc2)cc1 (stereo unspecified) | x | -157 | n | x | x | -139
CN=c1scc(-c2cccs2)n1/N=C/c1ccccc1O | n | n | n | x | n | n
COc1ccc(-n2nc3c(N4CCCC(C(=O)NCc5ccc(C)cc5)C4)nnc(C)c3c2C)cc1 (stereo unspecified) | n | x | x | x | x | x
CCn1c(CSc2nc3ccccc3s2)nnc1SCC(=O)c1ccc(Cl)cc1 | u | n | 3µM | n | n | n
CC(C)(C)OC(=O)N1C=CCC1CN1C(=O)COCC1=O (stereo unspecified) | n | x | x | x | n | x
COc1ccc(NC(=O)CSc2nc(=O)n(CCN3CCOCC3)c3c2CCC3)c(OC)c1 | n | n | n | x | x | n
COc1ccc(/C=N/NC(=O)Nc2cccc3nsnc23)cc1 | u | n | 24µM | x | n | n
CCCCOc1ccc(OC(=O)c2sc3ncn(Cc4cccc(F)c4)c(=O)c3c2C)cc1 | n | x | x | x | x | x
SMILES | VDR inh | KCNH2 3.1 block | PLK1 PBD block | MBNL1 CUG block | CBFb-RUNX1 inh | hERG WT inh
COC(=O)C1=C[C@@H](C(=O)OC)[C@@H]2C3=C(C(=O)[C@@]2(CC(C)C)NC(=O)c2ccccc2)[C@H](C)n2c(=O)n(-c4ccccc4)c(=O)n2[C@@H]3C1 | n | x | x | x | n | x
COc1cc(OC)c(OC)cc1CN1CCC(O)CC1 | n | -90 | n | n | n | n
Cc1cccc(C)c1NC(=O)CSc1nnc(-c2ccco2)c(-c2ccco2)n1 | u | n | 18.9µM | u | x | n
CCCC1(C)C(C#N)C(=O)NC(=O)C1C#N (stereo unspecified) | n | n | n | x | x | n
O=C(CSc1cccc2cccnc12)OCC(=O)c1ccccc1 | 20µM | n | 21.2µM | n | n | n
CN(C)c1nc(C(=O)NN)nc(N(C)C)n1 | n | n | n | n | n | n
CCOc1ccc(-n2c(=O)c3c(C)c(C)sc3n(CC(=O)N(CC)Cc3ccccc3)c2=O)cc1 | n | x | x | x | x | x
CC(=O)Nc1ccc(SCC(=O)N(C)CC(=O)Nc2ccccc2Cl)cc1 | 79µM | n | 7.5µM | x | x | n
CC(C)c1ccc2oc(-c3ccc(Cl)c(NC(=O)Cc4ccccc4)c3)nc2c1 | n | x | x | x | x | x
O=Cc1c(Sc2ccccn2)nc2ccccn2c1=O | n | n | n | u | n | n
CC(=O)Nc1ccc(SC[C@H](Cc2ccccc2)N2CCN(CC(C)C)CCC2=O)cc1 | n | n | 33.6µM | n | n | n
O=C(/C=C/c1ccc(Br)o1)Nc1nccs1 | n | n | 21.2µM | n | u | x
Cc1c(NC(=O)c2ccc(Cl)cc2)cc(C(C)C)c(O)c1S(=O)(=O)c1ccc(Cl)cc1 | n | x | x | x | x | x
CCOC(=O)CSC1=C(C#N)C(c2ccc(C)s2)CC(=O)N1 (stereo unspecified) | n | n | n | n | n | n
O=c1oc2c(O)c(O)cc3c(=O)oc4c(O)c(O)cc1c4c23 | 39.8µM! | n | 8.44µM | u | x | n
